Bioassay records from PubChem.
The entries come from a sample that favours hits as a whole.
Dicer inh = inhibitors of Dicer pre-microRNA processing, primary screen, biochemical, cat-ELCCA, chemiluminescence. Endoribonuclease Dicer (Homo sapiens), Q9UPY3. cat-ELCCA pre-miR-21 Dicer processing; active compounds read high. z-score at 25 µM. actives 6% (n = 47,000). AID 1347074, 2019; in the data active = z-score above about 3, passing the limit was not always enough;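 also: plate controls were vehicle for no effect and no enzyme for full effect; higher signal means more uncleaved substrate so more Dicer inhibition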
An asterisk follows results filed as active.

SMILES	Dicer inh
O=C(Nc1ncc(Cc2ccc(F)cc2)s1)c1ccc(Br)cc1	4.1*
CCCN1C(=O)C2(/C(=C(/O)c3ccc(Cl)cc3)C(=O)C(=O)N2CCCN(C)C)c2ccccc21 (stereo not given)	-2.9
CN1CCN(c2nc3c(c(=O)n(C)c(=O)n3C)n2Cc2c(F)cccc2Cl)CC1	0.87
Cc1nc2ccc(F)cc2c2c1CCS2	1.1
O=[N+]([O-])c1cc(C(F)(F)F)ccc1Oc1ccc(F)cc1	24
O=C(NCc1sccc1Cl)Nc1cccc(Cl)c1	0.36
COC(=O)c1c(C)sc2cc(C(C)(C)C)sc12	-0.8
Cc1ccc(OCc2n[nH]c(=S)n2-c2ccccc2)c2c1CCC2	1.6
O=C(NNC(=S)Nc1ccc(F)cc1)c1ccccc1Cl	4.7*
CC(C)(C)c1ccc(-c2nc3cc(NC(=O)c4ccc([N+](=O)[O-])o4)ccc3o2)cc1	1
O=C(NCC1CC1)Nc1ccc2c(c1)CCO2	1
CC(C)S(=O)(=O)C/C(N)=N/OCc1ccc(Cl)cc1	-0.68
CCCNC(=O)c1nn2c(c1Br)NC(c1cccs1)CC2C(F)(F)F (stereo not given)	-0.29
O=C1c2ccccc2S(=O)(=O)N1Cc1cccc2ccccc12	-0.65
CC(C)S(=O)(=O)C/C(N)=N/OS(=O)(=O)c1ccc(Cl)cc1	-1.5
CCOC(=O)N1CCN(S(=O)(=O)c2ccc(Cl)cc2)CC1	2.9
CC1(C)CC(=O)C2=C(C1)OC1CCCCC21 (stereo not given)	3.4*
COc1ccccc1CC(=O)Nc1ccc2ccccc2n1	-0.4
O=C(NCc1ccc(S(=O)(=O)Nc2ccccc2Cl)s1)c1ccccc1	-0.52
O=C(Nc1ccc(S(=O)(=O)Nc2nccs2)cc1)C1COc2ccccc2O1 (stereo not given)	1.4
CCCCSc1nc2ccccc2c(=O)[nH]1	0.24
CSc1ccccc1NC(=O)c1cc2n(n1)C(C(F)(F)F)CC(c1ccco1)N2 (stereo not given)	-0.22
CC(=O)NC1C(=O)N(C)c2ccc(Cl)cc21 (stereo not given)	-0.68
O=c1c(-c2ccc(O)cc2)coc2cc(O)cc(O)c12	-1.4
COCCOC(=O)C1=C(C)NC2=C(C(=O)CCC2)C1c1ccc(Cl)cc1 (stereo not given)	-0.53
SMILES	Dicer inh
CC1(C)CSC(=NC2CCCCC2)N1	3.2*
Cc1nc2ccc(Br)cc2c(C(=O)O)c1I	1
COCCCNC(=O)C12CC3CC(CC(C3)C1)C2	0.32
N/C(CSc1ccc(Cl)cc1)=N\S(=O)(=O)c1ccc(F)c(Cl)c1	-0.04
CCOc1ccc(-c2nc3cc(OC)c(OC)cc3c(=O)o2)cc1	0.85
O=S(=O)(c1ccccc1Oc1ccc(Cl)cc1Cl)N1CCOCC1	0.28
COCCCN1C(=O)C(=O)/C(=C(\O)c2ccc(Cl)cc2)C12C(=O)N(C)c1ccccc12 (stereo not given)	-0.78
COc1ccc2[nH]c(C(=O)N(C)C3CCN(C)CC3)cc2c1	-0.08
CCOc1ccc(C2Oc3ccc(Cl)cc3C3CC(c4ccco4)=NN32)cc1 (stereo not given)	3.8*
N#Cc1c(NC(=O)COc2ccc(Cl)cc2)sc2c1CCCC2	-0.23
Cc1c(C)c2c(c(C)c1O)CCC(C)(C(=O)O)O2 (stereo not given)	-0.39
Cc1cc([N+](=O)[O-])nn1CC(=O)Nc1ccccn1	-0.84
COc1ccc(CCN2C(=O)c3cccc4c(Sc5ccccn5)ccc(c34)C2=O)cc1OC	0.87
C=CCSC(=NC#N)S/C=C/C(=O)c1ccccc1F	-2.2
O=c1oc(/C=C/c2ccco2)nc2ccccc12	18*
COc1cccc2c1OC(c1ccncc1)N1N=C(c3cc(Cl)ccc3O)CC21 (stereo not given)	2.2
CCOc1cccc(C2c3c(oc4ccccc4c3=O)C(=O)N2c2nnc(C)s2)c1 (stereo not given)	-0.46
CCOC(=O)c1c(NC(=O)c2cc3ccccc3c(=O)o2)sc(C)c1C	0
O=C(O)c1c(-c2ccccc2)nnc2ccccc12	-0.97
N/C(=N\S(=O)(=O)c1ccc(Cl)cc1)N1CCSCC1	3.6*
COc1ccc(C2CC(=O)C3=C(C2)Nc2ccccc2NC3c2ccc(SC)cc2)cc1OC (stereo not given)	5.2*
CCCc1cc(=O)[nH]c(SCc2ccc(Cl)cc2)n1	-3.5
O=C(Nc1nnc(COc2ccc(Cl)cc2)s1)c1ccco1	4*
COc1ccc(-c2nnc(SCc3cccc4ccccc34)o2)c(OC)c1	227*
CC1=CC(C)(C)N(C(=O)c2ccc(F)cc2)c2cc3c(cc21)OCO3	4.6*
SMILES	Dicer inh
Cc1ccc(C2=NC(C(F)(F)F)(C(F)(F)F)N=C(N(C)C)O2)cc1	3.7*
Cn1c(=O)c2c(nc(SCC(=O)NC(c3ccccc3)c3ccccc3)n2C)n(C)c1=O	-0.52
c1ccc(Cn2nnc3c(Sc4nnc(-c5ccncc5)o4)ncnc32)cc1	0.49
COC(=O)C1=C(C)NC2=C(C(=O)CCC2)C1c1c(F)cccc1Cl (stereo not given)	1.4
CCCC1CC(C)(c2csc(Cc3ccc(OCC)cc3)n2)OC1=O (stereo not given)	4.9*
O=C1C(Cl)=C(c2ccccc2)N(c2ccccc2)C(=O)C1(F)c1ccccc1 (stereo not given)	0.77
Cc1ccc(C(C)NC(=S)Nc2ccc(Cl)cc2)c(C)c1 (stereo not given)	-0.11
O=c1[nH]nc(SCc2cc(-c3c(Cl)cccc3Cl)no2)n1C1CCCCC1	23
CSc1cc(-c2cccs2)nc(-c2ccc(Cl)cc2)n1	0.34
CC1=C(C(=O)OC(C)C)C(c2coc3ccccc3c2=O)C2=C(CC(c3cccs3)CC2=O)N1 (stereo not given)	3.3*
Cc1cc(C)c(S(=O)(=O)Nc2ccc(Br)c3cccnc23)c(C)c1	2.7
O=C1SC(Nc2ccc(F)cc2)C(=O)N1c1ccccc1 (stereo not given)	1.9
CS/C(=N\Nc1ccccc1C(F)(F)F)NC(=O)c1c(Cl)cccc1Cl	0.37
N#Cc1ccc(/C=N/Nc2ccccc2)nc1SCc1ccc(Cl)cc1	-0.65
Cc1ccc(-c2cc(C(F)(F)F)n3ncc(C(=O)Nc4ccc5c(c4)OCO5)c3n2)cc1	-0.12
O=C(O)CCC(=O)NC1Cc2ccccc2C1	-0.49
Cc1ccc(-c2cnc3c(-c4ccc(Cl)cc4)cnn3c2N)cc1	2.3
O=C(NNC(=S)NCC1CC1)C1CC1	3.4*
COc1ccc(-c2nc(Nc3nc4ccccc4o3)ncc2C#N)cc1	1.9
Cc1ccc(OCC(O)CN2C(=O)NC(C)(C)C2=O)cc1 (stereo not given)	1.3
O=C(Cn1cc(C(=O)c2ccco2)c2ccccc21)NCc1cccs1	-1.1
O=C(O)C1CC(=O)N(Cc2ccco2)C1 (stereo not given)	0.7
CN(C(=O)C(=O)c1ccc(CN2C(=O)c3ccccc3C2=O)o1)c1nnc(C(F)(F)F)s1	0.58
Cc1nc(N2C(=O)c3oc4ccccc4c(=O)c3C2c2ccc(F)cc2)sc1C (stereo not given)	-1.2
COc1ccc(-c2cc(C(F)(F)F)n3nc(N)nc3n2)cc1	1.9
SMILES	Dicer inh
Cc1ccc(NC(=O)Nc2ccc(C(F)(F)F)cc2)cc1NS(C)(=O)=O	6.3*
CCOC(=O)Cc1cc(=O)n2[nH]cnc2n1	-0.72
CC(C)(C)OC(=O)N[C@@H](Cc1ccccc1)C(=O)NNC(=S)NCC1CC1	2.1
O=C(CCc1ccccc1)NNc1ccc(F)cc1F	-1.4
Cc1cc(C(N)=O)nn1-c1c(Cl)cc(Cl)cc1Cl	-0.45
COc1ccc(N=C2SCC(=O)N2CCc2ccc(OC)c(OC)c2)cc1	2.3
Fc1ccc(-c2csc(-c3cccnc3)n2)cc1	2.8
CC(C)(C)/C=N/Nc1nc2c(Cl)cc(Cl)cc2s1	-1.2
